Laboratory results: PubChem BioAssay AID720597 (Broad Institute, 2013)
Measured potencies and affinities stand elsewhere.

target: NAD-dependent protein deacylase sirtuin-5, mitochondrial (Homo sapiens) (UniProt Q9NXA8); experiment: blockers of sirtuin-5 peptide desuccinylation – biochemical, fluorescence imaging, cherry-pick, set 6, dose response (AID 720597); settings: Purified SirT5, succinyl-peptide-AMC/trypsin fluorescence; series mostly up to 15 µM; activity change, negative = inhibition: at the top concentration;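 note: lower AMC signal can also come from blocking the trypsin step; 0% = median of neutral control wells and -100% = median of positive control wells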
Sequence (Q9NXA8 whole entry, looked up): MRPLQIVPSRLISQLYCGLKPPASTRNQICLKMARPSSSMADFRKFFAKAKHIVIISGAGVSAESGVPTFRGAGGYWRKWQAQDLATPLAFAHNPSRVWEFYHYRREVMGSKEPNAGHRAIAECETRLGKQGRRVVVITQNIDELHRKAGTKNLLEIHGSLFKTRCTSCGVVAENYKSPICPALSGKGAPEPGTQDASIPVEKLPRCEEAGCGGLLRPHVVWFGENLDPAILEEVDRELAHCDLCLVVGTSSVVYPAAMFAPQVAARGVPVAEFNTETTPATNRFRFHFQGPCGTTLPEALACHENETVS

Activity change, negative = inhibition, inactive:
O=C(NCC[C@H]1CC[C@@H](NC(=O)C2CC2)[C@H](CO)O1)c1cc(Cl)cc(Cl)c1 -4.46%
O=C(O)[C@@H]1[C@@H](CO)[C@@H]2Cn3c(ccc(-c4ccccc4F)c3=O)[C@@H]2N1Cc1ccccc1 -19.4%
CN(C)Cc1cn(CC[C@H]2CC[C@@H](NC(=O)Nc3ccccc3F)[C@@H](CO)O2)nn1 7.23%
C[C@@H]1CN([C@H](C)CO)C(=O)c2cc(NS(=O)(=O)c3ccc(Cl)cc3)ccc2O[C@@H](C)CCCCO[C@@H]1CN(C)Cc1ccccc1 -26.9%
COc1ccc(NC(=O)N(C)C[C@H]2Oc3cc(C#CCC(C)C)ccc3S(=O)(=O)N([C@@H](C)CO)C[C@@H]2C)cc1 29%
C[C@H]1CN([C@@H](C)CO)C(=O)c2cc(NS(=O)(=O)c3ccc(Cl)cc3)ccc2O[C@H]1CN(C)Cc1ccc(Cl)c(Cl)c1 -3.12%
Cc1ccc(-c2ccc([C@@H]3[C@@H](CO)N4CCCCN(S(=O)(=O)c5cccc(C)c5)C[C@H]34)cc2)cc1 7.83%
CN(C)C(=O)[C@H]1[C@H](CO)[C@H]2Cn3c(ccc(-c4ccc(F)cc4)c3=O)[C@@H]1N2CCc1ccccc1 8.22%
COc1ccc(NC(=O)Nc2ccc3c(c2)C(=O)N([C@@H](C)CO)C[C@@H](C)[C@@H](CN(C)Cc2ccncc2)O3)cc1 -15.8% [at 16 µM]
C[C@H]1CN([C@@H](C)CO)C(=O)c2ccccc2-c2ccccc2CO[C@@H]1CN(C)Cc1ccc(C(F)(F)F)cc1 7.02%
C[C@H](CO)N1C[C@H](C)[C@@H](CN(C)Cc2ccc(Oc3ccccc3)cc2)Oc2c(NC(=O)CCCCCC(=O)Nc3ccccc3N)cccc2C1=O -17.5%
